The whole screen tested about 360,000 compounds, of which about 17,000 (4.7%) were called active. Inconclusive results (about 5%) are left out. The list comes from a sample in which actives are over-represented; it also holds similar structures and randomly drawn compounds. Values without a mark were called inactive. Cut-off read from the data, not from the text of the source: active = activity change below about -50%; inconclusive = mostly about -30% to -49%; inactive = weaker than that.
assay: qHTS for Inhibitors of Inflammasome Signaling: IL-1-beta AlphaLISA Primary Screen; settings: THP-1 LPS/ATP IL-1B secretion, 16 h; at 57.5 µM, active compounds read low
In short: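 THP-1 cells pretreated 1 hr with compounds (up to 57.5 uM final), then stimulated with LPS (250 ng/mL final) plus ATP (1.25 mM final); secreted IL-1B measured by AlphaLISA after 16 hr, decreased signal indicating inhibition.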
% is set by controls: 0 for no effect and ±100 for the full control effect.

| SMILES | activity change |
| --- | --- |
| Cc1cccc(-c2nc(Nc3ccc(O)cc3)c3ccccc3n2)c1 | -81.3% (active) |
| CCOC(=O)/C(=N\Nc1ccccc1[N+](=O)[O-])c1csc(Nc2ccccc2)n1 | 1.73% |
| O=S(=O)(NCCCc1ccccc1)c1ccc(Br)cc1 | 8.22% |
| CCOC(=O)CC1C(=O)NCCN1c1nc2c(C)cccn2c(=O)c1/C=C1\SC(=S)N(C(C)CC)C1=O (stereo unspecified) | -79.5% (active) |
| Cc1cccc(N2CCN(C(=O)/C=C/c3ccco3)CC2)c1C | -12.5% |
| CCOC(=O)C(Cc1ccc(N)cc1)N1C(=O)c2ccccc2C1=O (stereo unspecified) | 12.1% |
| O=C(O)c1ccccc1Cc1ccc(F)c2ccccc12 | 47.2% |
| CC(C)(C)c1ccc(/C=C/C(=O)NCCCn2ccnc2)cc1 | -13.5% |
| N#C/C(=C(\O)CCl)c1nnc2n1CCCCC2 | 4.27% |
| CCn1cc(C(=O)NCCCN2CCCCCC2)c(=O)c2cc(S(=O)(=O)N3CCc4ccccc4C3)ccc21 | -60.8% (active) |
| COc1ccc(/C=C2\SC(=S)N(CCCC(=O)NC3CCCC3)C2=O)cc1OC | 7.66% |
| OC[C@@H]1CN(Cc2ccc3c(c2)OCO3)C[C@H](n2cnc3c(NCc4ccco4)ncnc32)O1 | 0.259% |
| CCc1nnc(NC(=O)C2CCN(C(=O)c3ccccc3C)CC2)s1 | -4.49% |
| CC(=O)Nc1ccc(C(=O)OCC(=O)Nc2ccc([N+](=O)[O-])cc2C(F)(F)F)cc1 | -1.11% |
| CCOc1ccccc1-c1cc(C(=O)N/N=C(\C)c2cccnc2)c2ccccc2n1 | 6.38% |
| CC(C)CNS(=O)(=O)c1ccc(C(=O)Nc2ccc3c(c2)OCO3)cc1 | -5.7% |
| Cc1nnc(SC(C)C(=O)c2c[nH]c3ccccc23)n1C1CC1 (stereo unspecified) | 0% |
| CCCc1cc(=O)oc2c(C)c(OC(C)C(=O)NCC(O)c3ccccc3)ccc12 (stereo unspecified) | -14.8% |
| COc1ccc(C(=O)ON=C2c3ccccc3-c3ccccc32)cc1OC | 0% |
| O=C(Nc1cccc(Cc2ccccc2)c1)Nc1ccc2nc([C@@H]3O[C@H](CO)[C@@H](O)[C@H](O)[C@H]3O)[nH]c2c1 | 33.4% |
| O=C(CN1CCN(C(=O)c2ccco2)CC1)Nc1ccc2c(c1)OCO2 | 21.4% |
| CCOC(=O)c1c(-c2ccccc2)oc2ccc(OCC(=O)NN)cc12 | -28.6% |
| CC(C)C[C@H]1CNC(=S)N1C[C@H]1CCCN1C[C@H](Cc1ccc(O)cc1)N1C[C@H](Cc2ccc(O)cc2)N(CC2CCCCC2)C1=S | -11.2% |

| SMILES | activity change |
| --- | --- |
| CCOC(=O)Nc1ccc2c(c1)N(C(=O)CCCl)c1ccccc1[S@]2=O | -96.5% (active) |
| COc1ccc(NC(=O)c2cc(=O)[nH]c3ccccc23)cc1S(=O)(=O)N1CCOCC1 | -13.1% |
| Cc1cccc(C2c3[nH]c4ccccc4c3CCN2C(=O)c2cc(-c3cccn3C)n[nH]2)n1 (stereo unspecified) | -60% (active) |
| CC(=O)NC(c1cccc(F)c1)c1nc(-c2cccc(F)c2)cs1 (stereo unspecified) | -16.3% |
| COc1ccc(Cl)cc1C=CC=NNC(=O)c1ccncc1 | -5.27% |
| NS(=O)(=O)c1ccc(CCNc2nc(C(F)(F)F)nc3ccccc23)cc1 | -29.6% |
| Cc1nc2ccccc2c(=O)n1NC(=O)c1ccc(Cl)c([N+](=O)[O-])c1 | -60.1% (active) |
| C/C=C/c1ccc(OCC(O)CN2CCCCCCC2)c(OC)c1 (stereo unspecified) | -53.6% (active) |
| Cc1cccc(CC2(O)C(=O)Nc3ccccc32)n1 (stereo unspecified) | 12.5% |
| CCCCNC(=O)c1nc(C2CCN(S(=O)(=O)c3ccc(F)c(F)c3)CC2)oc1-c1cccc(C(F)(F)F)c1 | 11.8% |
| CCOc1ccccc1NC(=O)Cn1ncc2ccc([N+](=O)[O-])cc21 | 10.8% |
| CC1(Oc2ccccc2-c2ccno2)CCN(Cc2ccc(-c3ccccc3)o2)C1 (stereo unspecified) | 5.25% |
| COc1ccc(/C=N/NC(=O)CNC(=O)c2ccc(S(=O)(=O)N3CCCC3)cc2)c(OC)c1 | 16.6% |
| Cc1c(OC(C)C(=O)N[C@@H](Cc2ccccc2)C(=O)O)ccc2c3c(c(=O)oc12)CCCC3 (stereo partly specified) | 11.6% |
| CC(C)Cn1cc(-c2cncc3nccn23)cn1 | -7.82% |
| COc1ccc(OC)c(-n2cc3c(=O)n(C)c(=O)n(C)c3c2)c1 | 33% |
| O=C(c1ncn2c1c(=O)[nH]c1ccccc12)N1CCc2ccccc2C1 | 1.53% |
| CC(=O)OC[C@@H]1CN(Cc2ccccc2)C[C@H](n2cnc3c(NCc4ccco4)ncnc32)O1 | 16.4% |
| CCOC(=O)c1c(NC(=O)CCl)sc(C(=O)N(CC)CC)c1C | -99.1% (active) |
| N#Cc1nc(COc2ccc(Cl)cc2)oc1N1CCCC1 | -69.8% (active) |
| CCCCNc1nc2c(c(=O)[nH]c(=O)n2C)n1CCOc1ccccc1 | 26.9% |
| CC(C)Sc1nc(N)nc2c1ncn2C1OC(CO)C(O)C1O (stereo unspecified) | 16% |
| Cc1sc2ncnc(SCC(=O)NC3CCS(=O)(=O)C3)c2c1C (stereo unspecified) | -4.05% |

From PubChem BioAssay AID743279 (National Center for Advancing Translational Sciences (NCATS), 2014)
